# According to PubChem BioAssay AID1817 (Sanford-Burnham Center for Chemical Genomics, 2009):
# In all, about 290,000 compounds went through this assay and about 50 (0.02%) were called active.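 Rule for the calls: active = displacement of at least 50% at 20 µM, with a fluorescence ratio check between 0.3 and a set limit; inactive = the rest.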 Only a selection was taken, and actives are over-represented in it overall. Potency and affinity values are given separately.
# Target: E3 ubiquitin-protein ligase SIAH1 (Homo sapiens) (UniProt Q8IUQ4)
# Sequence (Q8IUQ4 whole entry, looked up): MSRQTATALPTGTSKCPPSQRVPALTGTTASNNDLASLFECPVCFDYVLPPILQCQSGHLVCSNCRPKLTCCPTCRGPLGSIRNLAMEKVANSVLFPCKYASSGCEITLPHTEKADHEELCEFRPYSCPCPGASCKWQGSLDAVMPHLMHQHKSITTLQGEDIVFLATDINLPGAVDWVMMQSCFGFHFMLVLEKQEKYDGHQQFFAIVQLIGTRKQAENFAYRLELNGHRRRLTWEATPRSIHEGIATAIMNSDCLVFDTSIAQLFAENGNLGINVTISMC
# Test: Siah-1 peptide-binding antagonists, primary screen, biochemical, fluorescence polarization, rhodamine-plectin, uHTS (AID 1817);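 note: plate controls were Siah plus tracer with DMSO for no effect and tracer alone without Siah for full effect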
# Settings: Siah-1 / rhodamine-plectin peptide fluorescence polarization; at 20 µM; active compounds read high
row,SMILES,displacement
1,COc1ccc(OCCn2c(N)nc3ccccc32)cc1,3.4% (inactive)
2,CC(C)(C)c1nnc(N/N=C/c2ccc(O)cc2)n(N)c1=O,18.4% (inactive)
3,COc1cccc(C(C(=O)NC2CCCCC2)N(C(=O)c2cccs2)c2ccc3c(c2)OCO3)c1 (stereo not given),-1% (inactive)
4,O=C(O)CCNc1cc(N2CCN(C(=O)c3ccco3)CC2)c2noc3c2c1C(=O)c1ccccc1-3,63% (inactive)
5,O=C(CN1C(=O)N/C(=C\c2ccccc2OCc2ccc(C(=O)O)cc2)C1=O)Nc1ccccc1F,10.4% (inactive)
6,CCCN1C(=O)/C(=c2\s/c(=C3\C=Cc4ccccc4N3CC)c(=O)n2-c2ccccc2)SC1=S,-1.6% (inactive)
7,Cc1ccc(-c2nnc(SCC(=O)NC(=O)Nc3ccc(C)cc3C)n2N)cc1,5.1% (inactive)
8,O=c1[nH]c(-c2ccc3c(c2)OCO3)nc2c1sc(=S)n2-c1ccccc1,1.9% (inactive)
9,CCN1CCN(c2cc(N3CCN(C(=O)c4ccco4)CC3)c3c4c(onc24)-c2ccccc2C3=O)CC1,51.9% (inactive)
10,CC1=C(C#N)c2nc(N)c(C#N)c(C)c2/C1=C\c1ccc(OCC(=O)O)c(Cl)c1,0% (inactive)
11,Cc1ccc(-n2ncc3c2CC(C)(C)CC3NC(=O)c2ccc[n+]([O-])c2)cc1 (stereo not given),4.8% (inactive)
12,CN(CCOc1ccccc1)S(=O)(=O)c1ccc2oc3ccccc3c2c1,2.8% (inactive)
13,O=C(NCc1ccccn1)C1CCN(S(=O)(=O)N2CCCC2)CC1,3.2% (inactive)
14,Cn1cc(NC(=O)OCc2ccc(Cl)cc2)c(C(F)(F)F)n1,1.5% (inactive)
15,O=C(Cn1cnc2c(cnn2-c2ccccc2)c1=O)N1CCN(c2ccc(F)cc2)CC1,0.6% (inactive)
16,COc1ccc(/C=c2\s/c(=C(/C#N)C(=O)NCc3ccco3)n(-c3ccccc3)c2=O)cc1,21.4% (inactive)
17,Nc1ccc(Br)c2c1C(=O)c1ccccc1C2=O,7.9% (inactive)
18,O=c1cc2oc3cc(O)c(O)cc3c(-c3ccccc3[N+](=O)[O-])c-2cc1O,48.7% (inactive)
19,CCOC(=O)C(C(=O)OCC)c1cc(Br)c2noc3c2c1C(=O)c1ccccc1-3,102% (active)
20,CCOC(=O)C1(S(=O)(=O)c2ccc(Cl)cc2)CCN(Cc2ccc(C)cc2)CC1,-0.2% (inactive)
21,COc1ccc(-c2nc3c4ccccc4ccn3c2CN2CCOCC2)cc1OC,13.8% (inactive)
22,Cc1ccc(NC(=O)CCC(=O)OCc2ccc(Br)cc2)cc1,1.1% (inactive)
23,Cc1cc(/C=C2\NC(=O)NC2=O)c(C)n1-c1ccc(N2CCOCC2)cc1,-9.1% (inactive)
24,CN1C(=O)NC(c2cccc([N+](=O)[O-])c2)C2=C1CCCC2=O (stereo not given),3% (inactive)
25,COc1ccc(-c2cc(C(=O)N3CCc4ccccc4C3)no2)cc1,0.3% (inactive)
